Reference: PubChem BioAssay (Tox21)
Inconclusive results are not listed. Where a call stands in place of a potency, no number is given. The source made the active and inactive calls. Calls follow the shape of the dose curve; as a rule, active = well fitted cell-killing curve with a large enough effect in the repeat runs; inconclusive = weak or mixed curves, or effect the other way; inactive = flat fitted curve, though single readings scatter.

assay: cAMP Responsive Elements (CRE) small molecule antagonists, cell-based qHTS assay: qHTS cell viability counter screen (AID 2060913); conditions: CRE-bla HEK293T viability, CellTiter-Glo luminescence, 5 h; series mostly up to 92.4 µM; also: nearly all actives have a fitted effect of over 40% in size
Summary of the method: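 Viability of NKH477-stimulated (0.25 uM final) CRE-bla HEK293T cells is measured by CellTiter-Glo luminescence following 3 hrs compound exposure at 37 C.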
Potency is read from the fitted curve at half-maximal effect.

Row | SMILES | Potency | viability change, negative = cytotoxic
1 | COC(C(=O)O)c1ccccc1 (centres undefined) | inactive | –
2 | O=C(CCCCCCCCc1cccnc1)N1CCC(C=C(c2ccccc2)c2ccccc2)CC1 | inactive | –
3 | C[C@]1(Cn2ccnn2)[C@H](C(=O)O)N2C(=O)C[C@H]2S1(=O)=O | inactive | –
4 | C=CC(=C)CCC=C(C)C | inactive | –
5 | OC[C@H](Cc1cccc(O)c1)[C@H](CO)Cc1cccc(O)c1 | inactive | –
6 | CCCCCCCCCCCCCBr | inactive | –
7 | Clc1cc(Cl)c2c(c1)N=C1CCCCCN1C2 | inactive | –
8 | O=C1C=CC(=O)N1c1ccc(Cc2ccc(N3C(=O)C=CC3=O)cc2)cc1 | 54.5 µM (active) | –
9 | CC(=O)Nc1ccc(S(=O)(=O)Cl)cc1 | inactive | –
10 | CC(C)C(=O)Nc1ccc([N+](=O)[O-])c(C(F)(F)F)c1 | inactive | –
11 | CC12CCCC=C1C(=O)OC2=O (centres undefined) | inactive | –
12 | CCCCCCCCCCCCS | inactive | –
13 | OCCCO | inactive | –
14 | OC1(c2ccc(Cl)c(C(F)(F)F)c2)CCN(CCCC(c2ccc(F)cc2)c2ccc(F)cc2)CC1 | 29.8 µM (active) | –
15 | CC(C)(C)c1ccccc1 | inactive | –
16 | Cc1cccc(N(C)C(=S)Oc2ccc3c(c2)C2CCC3C2)c1 (centres undefined) | inactive | –
17 | C[n+]1ccn(CCO)c1 | inactive | –
18 | CCCCC(=O)N(C)C | inactive | –
19 | O=C1OC2(c3ccc(O)cc3Oc3cc(O)ccc32)c2ccc(N=C=S)cc21 | inactive | –
20 | CCc1ccc(C(=O)C(C)CN2CCCCC2)cc1 (centres undefined) | inactive | –

Row | SMILES | Potency | viability change, negative = cytotoxic
21 | COC(=O)C1=C(C)NC(C)=C(C(=O)OCCN(C)Cc2ccccc2)C1c1cccc([N+](=O)[O-])c1 (centres undefined) | inactive | –
22 | CC(C)C[P+](C)(CC(C)C)CC(C)C | inactive | –
23 | Oc1ccc2cc(SSc3ccc4cc(O)ccc4c3)ccc2c1 | inactive | –
24 | CC(C)(C)NC[C@H](O)COc1cccc2c1CCCC2=O | inactive | –
25 | CCCCNC(=O)NCCCC | inactive | –
26 | CC(C)N=C(N)/N=C(\N)Nc1ccc(Cl)cc1 | inactive | –
27 | CCCCNc1ccc(C(=O)OCCN(CC)CC)cc1 | inactive | –
28 | Cc1ccc(O)c(C(C)(C)C)c1 | inactive | –
29 | CC/C(=C(\c1ccc(O)cc1)c1ccc(OCCN(C)C)cc1)c1ccccc1 | 68.7 µM (active) | –
30 | O=C(CCN1CCN2CCCC2C1)N1c2ccccc2Sc2ccc(Cl)cc21 (centres undefined) | – | 0.501% [at 18.9 µM] (inactive)
31 | C=C1c2cccc(O)c2C(O)=C2C(=O)[C@]3(O)C(O)=C(C(N)=O)C(=O)[C@@H](N(C)C)[C@@H]3[C@@H](O)[C@H]12 | inactive | –
32 | CC(C)C[C@H]1C(=O)N2CCC[C@H]2[C@]2(O)O[C@](NC(=O)[C@@H]3C=C4c5cccc6[nH]c(Br)c(c56)C[C@H]4N(C)C3)(C(C)C)C(=O)N12 | inactive | –
33 | CCOC(=O)NNc1ccc(N(CC)CC(C)O)nn1 (centres undefined) | inactive | –
34 | COc1cc(S(=O)(=O)O)c(C)cc1N=Nc1c(O)ccc2cc(S(=O)(=O)O)ccc12 | inactive | –
35 | CCCNCCC | inactive | –
36 | CC1=C(C(=O)OC(C)C)C(c2cccc([N+](=O)[O-])c2)C(C(=O)OC2CN(C(c3ccccc3)c3ccccc3)C2)=C(N)N1 (centres undefined) | inactive | –
37 | CCC(C)(C)C1CCC(O)CC1 (centres undefined) | inactive | –
38 | CO[C@@]12[C@H](COC(N)=O)C3=C(C(=O)C(C)=C(N)C3=O)N1C[C@@H]1N[C@@H]12 | inactive | –
39 | CC(=O)OCC(=O)[C@@]1(O)CC[C@H]2[C@@H]3CCC4=CC(=O)C=C[C@]4(C)[C@H]3[C@@H](O)C[C@@]21C | inactive | –
